Hits are enriched below; roughly 1.6% of the tested compounds scored in any of these assays.
IkB signaling – IkB pathway inhibition in ABC-DLBCL cells. ABC-DLBCL IkBa-CBG/CBR dual luciferase ratio, 4 h; response scale: scaled: untreated 0%, proteasome inhibitor 100%. Potency, µM (titrated, usually from 57.1 µM), for the others: top-dose IkBa stabilization activation. hit rate 0.04% among 110,000. AID 445; active means well fitted curve in the direction sought with a large enough effect in the signal ratio, not every such curve was filed as active; inconclusive means small, poorly fitted or top-dose-only effect, or a change in a side signal; the % refers to the signal ratio;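 further: the direction sought is a rising ratio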
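In this assay, an IκBα–CBG68 fusion accumulates when IKK-driven degradation is blocked; native CBR normalizes for cell number. OCI-Ly3 cells were treated 4 h with compound and doxycycline, then green and red light read after Chroma-Glo addition.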
p53ts 32C kill – kills p53ts cells at the permissive temperature. H1299-p53A138V at 32C, ATP luminescence viability, 24 h. Potency, µM (doses to about 46.1 µM), for the others: top-dose activity change, negative = cytotoxicity, hits mostly cytotoxic. hit rate 0.93% among 130,000. AID 924;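 further: 0% = DMSO and -100% = full killing by reference compound; nearly all actives have a fitted effect of over 55% in size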
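Viability by ATPlite luminescence after 24 h compound treatment (up to 46 uM) at the permissive 32C. Cells are H1299 carrying p53 A138V. Scale runs from DMSO basal to 100 uM tamoxifen as full kill; AC50 from Hill fits.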
Imprint erasure – genomic imprint erasure induction. hit rate 0.02% among 110,000. Potency, µM (doses to about 60.7 µM), without a hit: at the highest dose activity change, positive = activation, most hits filed as activators. AID 1948. mouse ES Peg3-LacZ reporter, beta-gal luminescence, 40 h
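Each well holds 300 Peg3LacZ-Neo (maternal) female ES cells incubated 40 h at 37C, 5% CO2. LacZ is measured by BetaGlo luminescence, with AC50 and maximum efficacy derived from dose-response curves.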
p53ts 39C tox – kills p53ts cells at the nonpermissive temperature; H1299-p53A138V viability at 39C, ATP luminescence, 24 h; hit rate 1.5% among 130,000; AID 902; Potency, µM (top dose mostly 46.1 µM), inactives show at the highest dose activity change, negative = cell killing, usual class: cytotoxic; further: on the % scale 0 is the no-effect control and ±100 the full control effect; nearly all actives have a fitted effect of over 55% in size
* marks the source's active call; other numbers are inactive results; [ ] = remark or other dose. Unless noted, the call rests on the fitted dose curve; in most records, active means well fitted curve in the direction sought with a large enough effect; inconclusive means small, poorly fitted or top-dose-only effect, or another doubt; inactive means no such curve, though single readings can be large; an effect the other way counts as inactive or inconclusive. Potency means the concentration at half of the fitted maximal effect.

Screening COc1ccc(NC(=O)Cn2nnnc2-c2ccccc2F)c(C)c1 returned IkB signaling 1%, p53ts 32C kill 10%, Imprint erasure -12%[10.9 µM] and p53ts 39C tox -10%.
`O=C(NCCc1ccccc1Cl)c1ccc2c(c1)nc1n2CCOC1` gave IkB signaling -2%, p53ts 32C kill 16µM*, Imprint erasure -19%[10.9 µM] and p53ts 39C tox 4µM*.
Cc1ccc2nc(NC(=O)c3cc(=O)c4cc(C)c(C)cc4o3)sc2c1 was read as IkB signaling -3%, p53ts 32C kill 8%, Imprint erasure -11%[10.9 µM] and p53ts 39C tox 8%.
COc1ccccc1C1=Nn2c(nc3sc(C(=O)Nc4ccccc4Cl)c(C)c3c2=O)SC1 was read as IkB signaling 2%, p53ts 32C kill 1%, Imprint erasure -7%[10.9 µM] and p53ts 39C tox -4%.
For Cc1cccc(NS(=O)(=O)c2ccc3[nH]c4c(c3c2)CCCCCC4)c1 the results were IkB signaling inconclusive, p53ts 32C kill 0%, Imprint erasure 16%[10.9 µM] and p53ts 39C tox inconclusive.
CC(C)c1ccc2oc(-c3cccc(NC(=O)c4ccc5c(c4)OCCO5)c3)nc2c1 was read as IkB signaling inconclusive, p53ts 32C kill inconclusive, Imprint erasure -11%[10.9 µM] and p53ts 39C tox 10µM*.
For CCOc1ccc(-c2nc3ccccc3c(=O)o2)cc1 the results were IkB signaling inconclusive, p53ts 32C kill 2.5µM*, Imprint erasure -36%[10.9 µM] and p53ts 39C tox 2.5µM*.
For Cc1ccc(-n2[nH]c(C)c(C=Nc3ccc(C)cn3)c2=O)cc1 the results were IkB signaling 2%, p53ts 32C kill 13µM*, Imprint erasure -47% and p53ts 39C tox 13µM*.
For Cc1cccc(CC(=O)N2CC(=O)Nc3ccc(Br)cc3C2c2ccc(F)cc2)c1 (stereo not drawn) the results were IkB signaling inconclusive, p53ts 32C kill 4%, Imprint erasure 17%[10.9 µM] and p53ts 39C tox -8%.
Screening COc1ccc(S(=O)(=O)NCCc2cn3ccsc3n2)cc1OC returned IkB signaling -1%, p53ts 32C kill 5%, Imprint erasure -17%[10.9 µM] and p53ts 39C tox -1%.
`CCOc1ccc(-c2cc(CCCC(=O)Nc3cccc(OC)c3)no2)cc1` gave IkB signaling 3.2µM*, p53ts 32C kill 3%, Imprint erasure -45% and p53ts 39C tox 0%.
Screening COc1cc(NC(=O)c2ccccc2)cc(OC)c1 returned IkB signaling 4%, p53ts 32C kill -3%, Imprint erasure -30% and p53ts 39C tox -8%.
O=C1C=C[C@@H](O)[C@H]2[C@@H]3C(=O)N(Cc4ccccc4)C(=O)[C@@H]3CC[C@H]12 was read as p53ts 32C kill 8%[9.22 µM] and p53ts 39C tox 7%[9.22 µM].
COc1ccc2cc(-c3nc4ccc(C(=O)O)cc4[nH]3)c(=O)oc2c1 was read as IkB signaling inconclusive, p53ts 32C kill 1.6µM*, Imprint erasure -91%[10.9 µM] and p53ts 39C tox 2.5µM*.
`O=C(Nc1ccc2nc(-c3ccco3)[nH]c2c1)c1ccco1` gave IkB signaling 3%, p53ts 32C kill 7.9µM*, Imprint erasure -41% and p53ts 39C tox 16µM*.
For Cc1cccc(NC(=O)CSc2nnc3[nH]c(=O)cc(-c4ccccc4)n23)c1C the results were IkB signaling 3%, p53ts 32C kill 2%, Imprint erasure -5%[10.9 µM] and p53ts 39C tox 1.3µM*.
`Cc1cc(=O)n2nc(N3CCC(C(=O)NCCCOC(C)C)CC3)sc2n1` gave IkB signaling 1%, p53ts 32C kill -4%, Imprint erasure 7%[10.9 µM] and p53ts 39C tox 3%.
`O=C(Nc1ccc2c(c1)OCO2)C1CCCN(c2nc3ccccc3s2)C1` (stereo not drawn) gave IkB signaling inconclusive, p53ts 32C kill 20µM*, Imprint erasure -73% and p53ts 39C tox inconclusive.
Cc1csc2nc(-c3cccc(NC(=O)c4ccccc4Cl)c3)cn12 was read as IkB signaling -1%, p53ts 32C kill -21%, Imprint erasure -2%[10.9 µM] and p53ts 39C tox inconclusive.
Cc1ccc(NC(=O)CSc2[nH]c(=O)ncc2C)cc1 was read as IkB signaling -2%, p53ts 32C kill 0.1µM*, Imprint erasure -21%[10.9 µM] and p53ts 39C tox 10µM*.
For O=C1C[C@H]2OCC=C3CN4CC[C@@]5(C(=O)O)[C@H](N1)C2[C@H]3C[C@H]45 (stereo partly drawn) the results were Imprint erasure -2%[10.9 µM].
For O=c1cc(-c2cccc(O)c2)oc2c(O)c(O)ccc12 the results were IkB signaling 2%[11.4 µM], p53ts 32C kill inconclusive, Imprint erasure -14% and p53ts 39C tox 25µM*.
For Cc1ccc(NC(=O)c2ccc3c(=O)n4nc(Nc5ccccc5C)sc4nc3c2)cc1C the results were IkB signaling inconclusive, p53ts 32C kill 13µM*, Imprint erasure 9%[10.9 µM] and p53ts 39C tox 38%.
`Cc1cc(C)c2oc(-c3cccc(NC(=O)c4ccc(Br)o4)c3)nc2c1` gave IkB signaling inconclusive, p53ts 32C kill -9%, Imprint erasure -7%[10.9 µM] and p53ts 39C tox -2%.
`O=S(=O)(c1cccc(-c2nc3ccccc3s2)c1)N1CCCC1` gave IkB signaling 4%, p53ts 32C kill -5%, Imprint erasure -13% and p53ts 39C tox -13%.
For NC1(C(=O)NC2(C(=O)O)CCCC2)CCCC1 the results were IkB signaling 0%[11.4 µM], p53ts 32C kill 1%[9.22 µM], Imprint erasure -12%[10.9 µM] and p53ts 39C tox 6%[9.22 µM].
Screening COc1ccc(C(C)=O)cc1COC(=O)c1c(C)noc1C returned IkB signaling 2%, p53ts 32C kill -2%, Imprint erasure -13% and p53ts 39C tox -12%.
CCCCNC(=O)CSc1nnc(C)c2c(C)n(-c3ccccc3)nc12 was read as IkB signaling inconclusive, p53ts 32C kill 7%, Imprint erasure 11%[10.9 µM] and p53ts 39C tox 16µM*.
`COc1cccc(-c2cc(=O)c3cc(O)ccc3o2)c1` gave IkB signaling -2%[11.4 µM], p53ts 32C kill inconclusive, Imprint erasure -64% and p53ts 39C tox 13µM*.
Screening O=C(CCS(=O)(=O)c1nc(-c2ccc3c(c2)OCO3)cc(C(F)(F)F)n1)Nc1ccccc1F returned IkB signaling inconclusive, p53ts 32C kill inconclusive, Imprint erasure 1%[10.9 µM] and p53ts 39C tox inconclusive.
Screening O=C1C=C(NCCc2cc(Br)c(O)c(Br)c2)C(=O)c2ncccc21 returned IkB signaling inconclusive, p53ts 32C kill inconclusive, Imprint erasure -40%[10.9 µM] and p53ts 39C tox inconclusive.
For COc1ccc(-c2cn3ccccc3n2)cc1OC the results were IkB signaling 2%, p53ts 32C kill 3.2µM*, Imprint erasure -65% and p53ts 39C tox 5µM*.
CCCCC(CC)CN=C(N)NC(N)=NCCCCCCN=C(N)NC(N)=NCC(CC)CCCC (stereo not drawn) was read as p53ts 32C kill 16µM*, Imprint erasure -34% and p53ts 39C tox inconclusive.
